According to PubChem BioAssay:
Values joined by “and” are separate entries in the source; they are usually repeats but may differ in a detail not shown here. Equal entries are not always repeated. Values without a mark were called inactive. Active and inactive are the calls of the source. No rule for the calls is given here.

Target: L-lactate dehydrogenase (Plasmodium falciparum (isolate CDC / Honduras)) (UniProt Q27743)
Sequence (Q27743 whole entry, looked up): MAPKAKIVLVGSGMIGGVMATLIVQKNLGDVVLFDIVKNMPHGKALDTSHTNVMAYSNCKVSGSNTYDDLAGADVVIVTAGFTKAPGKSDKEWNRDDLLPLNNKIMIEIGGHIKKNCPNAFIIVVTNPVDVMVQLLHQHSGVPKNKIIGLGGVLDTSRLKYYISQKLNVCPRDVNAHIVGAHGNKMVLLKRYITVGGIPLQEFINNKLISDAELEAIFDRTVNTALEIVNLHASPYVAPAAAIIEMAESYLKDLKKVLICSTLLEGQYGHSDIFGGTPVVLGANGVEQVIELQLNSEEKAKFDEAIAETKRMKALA
Test: PfLDH activity inhibition – cell lysate, 3D7 strain, counter-screen for P. falciparum growth inhibition project (AID 2304);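 also: 0% = vehicle and 100% = reference inhibitor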
Settings: P. falciparum 3D7 crude extract, LDH APAD/NBT absorbance; at 2 µM; active compounds read high
Work on `CN(c1cc(NC(=O)c2cccs2)ccn1)C1CCN(Cc2cccc(F)c2)CC1` yielded an inhibition of 4%.
`C[C@@H](NC(C)(C)C)[C@H](O)c1ccc(Cl)c(C(F)(F)F)c1` gave an inhibition of -6%.
Work on `CC(=O)N(Cc1cccc(-c2cccc(CNCCc3ccccc3)c2)c1)C1CCN(Cc2ccccc2)CC1` yielded an inhibition of -3%.
With `CC[C@H]1CN2CC[C@@H]1C[C@H]2[C@H](O)c1cc(-c2ccc(F)cc2)nc2ccc(O)cc12` the inhibition was -2%.
With `O=C(Nc1ccccc1OC(F)(F)F)NC1CCC(CN2CCC(c3c[nH]c4ccccc34)CC2)CC1` (configuration not stated) the inhibition was 6% and 8%.
Compound `COCC(=O)N(Cc1cccc(-c2ccc(CNCCc3ccccc3)cc2)c1)C1CCN(Cc2ccccc2)CC1` has an inhibition of 4%.
In the case of `O=C(c1cccs1)N(Cc1cccc(-c2ccc(CNC3CCCC3)cc2)c1)C1CCN(Cc2ccccc2)CC1`, the inhibition was 0%.
With `O=C(C=Cc1ccc(-c2ccccc2)cc1)NC1CCC(CN2CCC(c3c[nH]c4ccccc34)CC2)CC1` (configuration not stated) the inhibition was -7%.
For `CN(Cc1ccccc1)C1CCN(CCc2c[nH]c3ccc(F)cc23)CC1`, the inhibition was 5%.
In the case of `CC(C)CNCc1cccc(-c2cccc(CN(C(=O)NC3CCCCC3)C3CCN(Cc4ccccc4)CC3)c2)c1`, the inhibition was 8%.
Compound `CC[C@H]1CN2CC[C@H]1C[C@H]2[C@H](O)c1cc(-c2cccc(Cl)c2)nc2ccc(OC)cc12` has an inhibition of 6%.
`Oc1cc2c(cc1CN1CCN(Cc3ccccc3)CC1)CCC2` showed an inhibition of 0%.

System: not listed separately
Test: inhibition of 3D7 malaria parasite growth – strain 3D7 (AID 2306);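 also: 0% = DMSO wells and 100% = chloroquine plus artemisinin control wells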
Settings: P. falciparum 3D7 erythrocytic growth, LDH absorbance, 72 h; at 2 µM; active compounds read high
In the case of `CC[C@H]1CN2CC[C@H]1C[C@H]2[C@H](O)c1cc(-c2ccccc2F)nc2ccc(OC)cc12`, the growth inhibition was 99% (active).
For `O=C(CNC1CCCCC1)c1ccc(O)c(O)c1`, the growth inhibition was 102% (active).
In the case of `CCCc1c(C(=O)NC2CCC(CN3CCC(c4c[nH]c5ccccc45)CC3)CC2)cnn1-c1c(Cl)cc(Cl)cc1Cl` (configuration not stated), the growth inhibition was 100% (active).
With `CC[C@H]1CN2CC[C@H]1C[C@H]2[C@H](O)c1ccnc2ccc(OC)cc12` the growth inhibition was 100% (active).
In the case of `Oc1ccccc1CNCC(O)c1cccc(C(F)(F)F)c1` (configuration not stated), the growth inhibition was 100% (active).
For `CN1CC=C(c2c[nH]c3ccc(Br)cc23)CC1`, the growth inhibition was 88% (active).
For `[O-]c1n[n+](C2CCCCC2)no1`, the growth inhibition was 91% (active).
For `OC(CNCc1ccccc1OC(F)F)c1cccc(C(F)(F)F)c1` (configuration not stated), the growth inhibition was 97% (active).
With `CCC1(C)CC(CCNCc2ccccc2O)(c2ccc(F)cc2)CCO1` (configuration not stated) the growth inhibition was 98% (active).
In the case of `CC[C@@]1(O)C(=O)OCc2c1cc1n(c2=O)Cc2c-1nc1cc3c(cc1c2CN1CCOCC1)OCO3`, the growth inhibition was 89% (active).
With `COCCSc1ccc(CC(C)NCC(O)c2cccc(Cl)c2)cc1` (configuration not stated) the growth inhibition was 97% (active).
In the case of `CN(c1cc(NC(=O)c2ccc(F)cc2)ccn1)C1CCN(Cc2cccc(O)c2)CC1`, the growth inhibition was 100% (active).
With `CC(Cc1ccc(Sc2ccccc2)cc1)NCC(O)c1cccc(C(F)(F)F)c1` (configuration not stated) the growth inhibition was 99% (active).
For `C[C@@H](CC1CCCCC1)NCc1ccccc1O`, the growth inhibition was 98% (active).
For `CC(C)CNCc1cccc(-c2ccc(CN(C(=O)Nc3ccccc3)C3CCN(Cc4ccccc4)CC3)cc2)c1`, the growth inhibition was 101% (active).
For `Cc1[nH]c2ccccc2c1C1=CCN(C[C@H]2C[C@@H]2C(=O)c2ccccc2)CC1`, the growth inhibition was 95% (active).
In the case of `CCCCCOc1ccc(CC(C)NCC(O)c2cccc(Cl)c2)cc1` (configuration not stated), the growth inhibition was 101% (active).
For `Cc1[nH]c2cc(Cl)ccc2c1C1=CCN(CCN2CCOc3c(Br)cccc3C2=O)CC1`, the growth inhibition was 90% (active).
In the case of `COc1ccc(O)c(CN2CCN(c3cc(C)ccc3C)CC2)c1`, the growth inhibition was 90% (active).
In the case of `O=C(CCCCCc1ccccc1)NC1CCC(CN2CCC(c3c[nH]c4ccccc34)CC2)CC1` (configuration not stated), the growth inhibition was 86% (active).
In the case of `CC(=O)C1(c2ccccc2)CCN(CCC(NC(=O)c2cc(C(F)(F)F)cc(C(F)(F)F)c2)c2ccc(Cl)c(Cl)c2)CC1` (configuration not stated), the growth inhibition was 91% (active).
In the case of `C/C=C1\CN2CC[C@H]1C[C@@H]2[C@@H](O)c1ccnc2ccc(O)cc12`, the growth inhibition was 98% (active).
With `O=C(/C=C/c1cccc(F)c1)NC1CCC(CN2CCC(c3c[nH]c4ccccc34)CC2)CC1` (configuration not stated) the growth inhibition was 98% (active) and 99% (active).
In the case of `CC[C@H]1CN2CC[C@@H]1C[C@H]2[C@H](O)c1cc(N2CCC(O)CC2)nc2ccc(OC)cc12`, the growth inhibition was 99% (active).
In the case of `COc1ccc(CN2CCN(CCOC(c3ccc(F)cc3)c3ccc(F)cc3)CC2)c(O)c1`, the growth inhibition was 97% (active).
In the case of `CC[C@H]1CN2CC[C@@H]1C[C@H]2[C@H](O)c1cc(-c2cc(Cl)cc(Cl)c2)nc2ccc(OC)cc12`, the growth inhibition was 99% (active).
With `CS(=O)(=O)Nc1ccc2[nH]cc(C3C[C@H]4CC[C@@H](C3)N4CC3CCC(NC(=O)/C=C/c4ccc(Cl)c(Cl)c4)CC3)c2c1` (some centres not stated) the growth inhibition was 101% (active).
In the case of `CC(C)CNCc1ccc(-c2cccc(CN(C(=O)Nc3ccccc3)C3CCN(Cc4ccccc4)CC3)c2)cc1`, the growth inhibition was 101% (active).
For `CN(c1cc(NC(=O)c2cccs2)ccn1)C1CCN(Cc2cccc(F)c2)CC1`, the growth inhibition was 94% (active).
With `C[C@@H](NC(C)(C)C)[C@H](O)c1ccc(Cl)c(C(F)(F)F)c1` the growth inhibition was 97% (active).
In the case of `CC(=O)N(Cc1cccc(-c2cccc(CNCCc3ccccc3)c2)c1)C1CCN(Cc2ccccc2)CC1`, the growth inhibition was 100% (active).
For `CC[C@H]1CN2CC[C@@H]1C[C@H]2[C@H](O)c1cc(-c2ccc(F)cc2)nc2ccc(O)cc12`, the growth inhibition was 99% (active).
With `O=C(Nc1ccccc1OC(F)(F)F)NC1CCC(CN2CCC(c3c[nH]c4ccccc34)CC2)CC1` (configuration not stated) the growth inhibition was 101% (active) and 99% (active).
For `COCC(=O)N(Cc1cccc(-c2ccc(CNCCc3ccccc3)cc2)c1)C1CCN(Cc2ccccc2)CC1`, the growth inhibition was 93% (active).
For `O=C(c1cccs1)N(Cc1cccc(-c2ccc(CNC3CCCC3)cc2)c1)C1CCN(Cc2ccccc2)CC1`, the growth inhibition was 90% (active).
For `O=C(C=Cc1ccc(-c2ccccc2)cc1)NC1CCC(CN2CCC(c3c[nH]c4ccccc34)CC2)CC1` (configuration not stated), the growth inhibition was 101% (active).
In the case of `CN(Cc1ccccc1)C1CCN(CCc2c[nH]c3ccc(F)cc23)CC1`, the growth inhibition was 100% (active).
With `CC(C)CNCc1cccc(-c2cccc(CN(C(=O)NC3CCCCC3)C3CCN(Cc4ccccc4)CC3)c2)c1` the growth inhibition was 97% (active).
With `CC[C@H]1CN2CC[C@H]1C[C@H]2[C@H](O)c1cc(-c2cccc(Cl)c2)nc2ccc(OC)cc12` the growth inhibition was 98% (active).
With `Oc1cc2c(cc1CN1CCN(Cc3ccccc3)CC1)CCC2` the growth inhibition was 98% (active).
